High-throughput results: PubChem, National Center for Advancing Translational Sciences (NCATS)
Giardia kill: Small Molecules that selectively kill Giardia lamblia: qHTS. activity change, % at 7.66 µM, hits read low. actives 0.15% (n = 340,000). AID 540267, 2011. Giardia lamblia trophozoite viability; in the data active = activity change below about -80%; inconclusive = between about -30% and that limit;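 note: parasites exposed to compound for two days anaerobically before the ATP read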
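Compounds were tested on trophozoites seeded at 100 cells/well and held 48 hrs at 37 deg C anaerobically. An ATP-based luminescent kit measured the remaining live cells.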
ELG1 DNA repair: qHTS screen for small molecules that inhibit ELG1-dependent DNA repair in human embryonic kidney (HEK293T) cells expressing luciferase-tagged ELG1. HEK293T ELG1-luciferase reporter, luminescence, 16 h; DNA damage induced by 5-fluorouridine. Potency, µM (doses to about 46.1 µM), usual class: inhibitors. actives 2.3% (n = 330,000); note: nearly all actives have a fitted effect of over 55% in size
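Step one: seed 2,000 cells per well. Step two: pin-transfer compound or DMSO alongside 5-fluorouridine. Step three: incubate 16 hr, 37 °C, 5% CO2. Step four: add ONE-Glo, wait 30 min, read luminescence.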
TDP1 cell noCPT: qHTS for Inhibitors of human tyrosyl-DNA phosphodiesterase 1 (TDP1): qHTS in cells in absence of CPT | AID 686978, 2013 | actives 15% (n = 420,000) | Potency, µM (series often up to 46.2 µM), most hits filed as inhibitors | DT40 Tdp1-/- hTDP1 cells, no CPT, ATP luminescence, 48 h; note: nearly all actives have a fitted effect of over 55% in size
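Chicken DT40 Tdp1-/- cells complemented with human TDP1, screened without camptothecin (DMSO vehicle only), 400 cells/well. Compounds pin-transferred, cells incubated at 37 °C for at least 48 hr. Growth read as ATP-dependent luminescence (CellTiter-Glo, 30 min at RT).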
TDP1 inh: qHTS Assay for Inhibitors of Tyrosyl-DNA Phosphodiesterase (TDP1); actives 0.28% (n = 350,000); recombinant TDP1, AlphaScreen DNA substrate cleavage; Potency, µM (titrated, usually from 130 µM), actives largely listed as inhibitors; Tyrosyl-DNA phosphodiesterase 1 (Homo sapiens), Q9NUW8; note: nearly all actives have a fitted effect of over 40% in size
Target sequence (Q9NUW8 whole entry, looked up): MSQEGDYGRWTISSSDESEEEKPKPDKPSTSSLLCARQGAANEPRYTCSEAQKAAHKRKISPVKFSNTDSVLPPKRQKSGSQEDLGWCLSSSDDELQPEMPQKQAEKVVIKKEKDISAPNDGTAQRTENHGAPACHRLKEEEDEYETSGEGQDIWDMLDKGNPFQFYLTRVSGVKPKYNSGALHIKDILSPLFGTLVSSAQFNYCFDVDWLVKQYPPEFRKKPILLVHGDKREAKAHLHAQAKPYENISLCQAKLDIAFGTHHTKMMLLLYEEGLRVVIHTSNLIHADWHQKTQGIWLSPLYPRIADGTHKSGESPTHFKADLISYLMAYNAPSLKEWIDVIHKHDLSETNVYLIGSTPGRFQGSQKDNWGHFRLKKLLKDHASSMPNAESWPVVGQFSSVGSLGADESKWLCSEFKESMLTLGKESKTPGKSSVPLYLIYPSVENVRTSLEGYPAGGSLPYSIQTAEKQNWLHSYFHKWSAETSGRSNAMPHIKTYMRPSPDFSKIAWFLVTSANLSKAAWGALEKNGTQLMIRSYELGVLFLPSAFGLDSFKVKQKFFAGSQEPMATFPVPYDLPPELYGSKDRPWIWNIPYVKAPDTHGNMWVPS
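Tdp1 1 nM final; 15 min RT w/ cpd; substrate 15 nM, 5 min; beads 10 ug/ml, 10 min; AlphaScreen read. Neg ctrl: no enzyme.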
IL-1B inflam inh: qHTS for Inhibitors of Inflammasome Signaling: IL-1-beta AlphaLISA Primary Screen | activity change, % at 57.5 µM | AID 743279, 2014 | actives 4.7% (n = 360,000) | THP-1 LPS/ATP IL-1B secretion, AlphaLISA, 16 h; stronger effect = lower value; in the data active = activity change below about -50%; inconclusive = mostly about -30% to -49%
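THP-1 cells pretreated 1 hr with compounds (up to 57.5 uM final), then stimulated with LPS (250 ng/mL final) plus ATP (1.25 mM final); secreted IL-1B measured by AlphaLISA after 16 hr, decreased signal indicating inhibition.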
TDP1 cell CPT: qHTS for Inhibitors of human tyrosyl-DNA phosphodiesterase 1 (TDP1): qHTS in cells in presence of CPT | chicken DT40 Tdp1-/-;hTDP1 cells + 20 nM CPT, ATP luminescence, 48 h | Potency, µM (highest dose often 46.2 µM), most hits filed as inhibitors | actives 12% (n = 420,000) | AID 686979, 2013; note: nearly all actives have a fitted effect of over 55% in size
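Cell growth measured by CellTiter-Glo luminescence after a minimum 48 h, 37 C compound exposure with 20 nM CPT in Tdp1-knockout DT40 cells stably expressing hTDP1, seeded 400/well; qHTS titration format.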
Hits are given with their value; 0 = inactive; ? = inconclusive; - = not tested or not shown; ! = repeats disagree; [ ] = dose if it differs, or a comment. Shown are actives, neighbours in structure and some others; about 19% of the full set was active somewhere. Unless noted, calls come from the whole dose curve; as a rule, active = well fitted curve in the direction sought with a large enough effect; inconclusive = small, poorly fitted or top-dose-only effect, or another doubt; inactive = no such curve, though single readings can be large; an effect the other way counts as inactive or inconclusive.

SMILES | Giardia kill | ELG1 DNA repair | TDP1 cell noCPT | TDP1 inh | IL-1B inflam inh | TDP1 cell CPT
Cc1cccc(C#CC2=CC(=O)CC(C)(C)C2)c1 | - | - | 10µM | - | - | 16µM
Cc1nnc2c3ccccc3nc(Nc3ccccc3C(=O)O)n12 | - | - | ? | 0 | - | ?
CCc1nc2ccc(C(=O)N3CCN(C(=O)c4ccco4)CC3)cn2c1N(CC)Cc1cccc(Br)c1 | - | - | 23µM | - | 0 | 15µM
CCOc1ccccc1NC(=O)C1Cc2ccccc2CN1S(C)(=O)=O (stereo not given) | 0 | 0 | 0 | 0 | 0 | 0
O=C(c1ccncc1)N1CCC2(CC1)CCN(c1ccc(-c3ccccc3)cc1)CC2 | - | - | ? | - | - | 6.5µM
CC(=O)Nc1nc(=S)ss1 | 0 | 0 | 0 | 0 | 0 | 0
O=C(CCNC(=O)C1CCN(S(=O)(=O)c2ccccc2)CC1)NCc1ccc(Cl)cc1 | 0 | 0 | ? | 0 | 0 | 0
COC(=O)c1ccc(NC(=O)c2ccc3nc(C)sc3c2)cc1 | 0 | ? | 0 | - | 0 | 0
Cc1nn(C)c2c1c(C(F)(F)F)cc(=O)n2CC(=O)NC(C)(C)C | - | - | 0 | 0 | - | 0
Cc1ccc(O)c(/C=N/NC(=O)CN2CCCC2)c1 | 0 | 0 | ? | 0 | 0 | ?
C=CCn1c(=O)c2ccccc2n2c(SCC(=O)O)nnc12 | 0 | 0 | 0 | - | 0 | 0
Cc1ccc(CNC(=O)CCc2c(C)nc3c(c(C)nn3-c3ccc(C)cc3)c2C)cc1 | 0 | 0 | 0 | - | 0 | 0
NCCCn1c(C(=O)c2cc(Cl)c(N)c(Cl)c2)c2ccc(C(F)(F)F)cc2[n+]1[O-] | ? | 0 | 18.4µM | 0 | ? | ?
CCOC(=O)c1nnn2c1nc(SCC(C)=O)c1ccccc12 | 0 | 0 | ? | 0 | 0 | 0
C=CCNc1ncnc2c1ncn2[C@H]1CN(Cc2ccco2)C[C@@H](CO)O1 | - | - | 0 | - | 0 | 0
COc1ccc(C(=O)N2CC(=O)Nc3ccc(C)cc3C2c2ccc(F)cc2)c(OC)c1 (stereo not given) | - | - | ? | 0 | - | 21µM
CS(=O)(=O)c1ncc(Cl)c(C(=O)N(Cc2ccc(Cl)cc2)Cc2ccco2)n1 | - | - | 1.3µM | 0 | - | 0.65µM
c1ccc2cc(OCCCn3ccnc3)ccc2c1 | 0 | ? | ? | - | ? | 0
Cc1nn(C)c2c1c(C(F)(F)F)cc(=O)n2C(C)C(=O)NCCc1ccccc1 (stereo not given) | - | - | 0 | 0 | - | 0.184µM
O=S(=O)(c1ccc(Cl)cc1)c1nnn2c1nc(N1CCCCC1)c1sccc12 | - | - | 16.4µM | 0 | - | 20.6µM
O=C(c1ccc(-c2ccc([N+](=O)[O-])cc2)o1)N1CCCCC1 | 0 | ? | 0 | 0 | 0 | ?
Cc1ccccc1-n1c(=O)/c(=C\c2ccco2)s/c1=C(/C#N)C(=O)Nc1ccccc1 | 0 | 4.61µM | 0 | 0 | 0 | 0
COC(=O)C/C=C\[C@@H](C)[C@@H](/C=N\O[C@@H](C)CN1CCCc2nc(C)c(C)cc21)OC | - | - | - | 0[21 µM] | - | -
CCOC(=O)c1c(C)[nH]c(C)c1S(=O)(=O)N1CCCC(C(=O)N2CCN(c3cccc(C)c3C)CC2)C1 (stereo not given) | - | - | ? | 0 | - | 15µM
CC(=O)c1cccc(-c2ccnc3c2CC(C(=O)Nc2ccc(Cl)cc2)O3)c1 (stereo not given) | - | - | 21µM | - | 0 | ?
SMILES | Giardia kill | ELG1 DNA repair | TDP1 cell noCPT | TDP1 inh | IL-1B inflam inh | TDP1 cell CPT
CCOc1ccc(S(=O)(=O)Nc2cccc(-c3ccc(N4CCC(C)CC4)nn3)c2)cc1 | - | - | ? | 0 | - | ?
COC(=O)Nc1ccc(S(=O)(=O)NC2CCS(=O)(=O)C2)cc1 (stereo not given) | 0 | 0 | 0 | - | 0 | 0
CC(C)CCNC(=O)c1cc(-c2ccc(Br)s2)nc2ccccc12 | - | - | ? | 0 | - | 15µM
CCC1CCCCN1CCCNC(=O)CN1C(=O)CSc2ccc(S(=O)(=O)N3CCC(C)CC3)cc21 (stereo not given) | 0 | 0 | 23µM! | 0 | 0 | ?
COc1cccc(/C=N/NC(=O)c2ccc3nc[nH]c3c2)c1O | 0 | 0 | 0 | - | 0 | ?
COc1ccc(C2CC23N=C(c2ccccc2)OC3=O)cc1 (stereo not given) | 0 | 0 | ? | 0 | ? | 18µM
Cc1ccc(S(=O)(=O)Nc2c(NC3CCCCC3)c3ccccc3oc2=O)c(C)c1 | 0 | 0 | ? | 0 | 0 | ?
Cc1noc(C)c1CSc1nc2ccccc2n1CCc1ccccc1 | 0 | 0 | ? | 0 | ? | ?
Cc1ccc(NC(=O)c2cc(CC(C)C)nc3ccccc23)cc1 | 0 | 20.6µM | ? | - | ? | 0
Nc1ccc(C(=O)N2CCCC2)cc1 | 0 | ? | 0 | 0 | 0 | 0
COc1ccc(S(=O)(=O)N2CCC(Oc3ccc(-n4cnnn4)cc3)CC2)cc1 | - | - | 0 | 0 | - | 10µM
CCOc1ccc(CCNC(=O)CCc2c(C)nc3c(c(C)nn3-c3ccccc3)c2C)cc1OCC | - | - | 13µM | 0 | - | 14.6µM
COc1ccccc1C(=O)Nc1cc(-c2ccc(C)cc2)no1 | 0 | ? | 13µM! | 0 | ? | ?
O=C(NCCc1ccccc1Cl)c1cc(COc2ccc(F)cc2F)on1 | 0 | - | ? | - | 0 | ?
Cn1cc(S(=O)(=O)N2CCCCCC2)cc1C(=O)NCc1ccccc1Cl | - | - | ? | 0 | - | ?
COc1cccc(CNC(=O)c2c(OC)cc(=O)n3c2CCN(C(=O)C2CC24CCCC4)CC3)c1 (stereo not given) | - | - | 0 | - | - | 0
CS(=O)(=O)c1ccc([C@H](O)[C@H](CO)NC(=O)C(Cl)Cl)cc1 | - | - | - | 0[21 µM] | - | -
OC(CNCC1(N2CCCCC2)CCCCC1)COc1ccc(Cl)cc1Cl (stereo not given) | 0 | ? | 14.6µM | 0 | -90.6 | ?
c1ccc(CNc2c3c(nc4ncnn24)CCC3)cc1 | 0 | 0 | 0 | 0 | 0 | 0
COc1ccc(NC(=O)C2(C)Cc3c(-c4ccc(N(C)C)cc4)ccnc3O2)cc1 (stereo not given) | - | - | ? | - | 0 | 29µM
